Assay results published in PubChem BioAssay AID504339 (National Center for Advancing Translational Sciences (NCATS), 2011).
“And” between values parts separate entries of the source, which are not always exact repeats. Equal entries are not always repeated. In all, about 390,000 compounds went through this assay and about 17,000 (4.4%) were called active. Entries that show only a call come without a potency. Inconclusive results (about 8%) are left out. Calls come from the whole dose curve; as a rule, active = well fitted inhibition curve with a large enough effect; inconclusive = small, poorly fitted or top-dose-only effect; inactive = no such curve, though single readings can be large or run the other way. The full list was thinned out, with actives kept by preference. Where a structure was tested more than once in an assay, its records may differ in their call.
Note: nearly all actives have a fitted effect of over 50% in size.
Potency is the fitted concentration of half-maximal effect.

The molecules below were run against Lysine-specific demethylase 4A (Homo sapiens) (UniProt O75164) (assay: qHTS Assay for Inhibitors of JMJD2A-Tudor Domain). Settings: AlphaScreen JMJD2A-Tudor / H3K4me3 peptide binding; series mostly up to 114 µM.
Sequence of Lysine-specific demethylase 4A (Homo sapiens) (O75164 whole entry, looked up, the tested form may be a part): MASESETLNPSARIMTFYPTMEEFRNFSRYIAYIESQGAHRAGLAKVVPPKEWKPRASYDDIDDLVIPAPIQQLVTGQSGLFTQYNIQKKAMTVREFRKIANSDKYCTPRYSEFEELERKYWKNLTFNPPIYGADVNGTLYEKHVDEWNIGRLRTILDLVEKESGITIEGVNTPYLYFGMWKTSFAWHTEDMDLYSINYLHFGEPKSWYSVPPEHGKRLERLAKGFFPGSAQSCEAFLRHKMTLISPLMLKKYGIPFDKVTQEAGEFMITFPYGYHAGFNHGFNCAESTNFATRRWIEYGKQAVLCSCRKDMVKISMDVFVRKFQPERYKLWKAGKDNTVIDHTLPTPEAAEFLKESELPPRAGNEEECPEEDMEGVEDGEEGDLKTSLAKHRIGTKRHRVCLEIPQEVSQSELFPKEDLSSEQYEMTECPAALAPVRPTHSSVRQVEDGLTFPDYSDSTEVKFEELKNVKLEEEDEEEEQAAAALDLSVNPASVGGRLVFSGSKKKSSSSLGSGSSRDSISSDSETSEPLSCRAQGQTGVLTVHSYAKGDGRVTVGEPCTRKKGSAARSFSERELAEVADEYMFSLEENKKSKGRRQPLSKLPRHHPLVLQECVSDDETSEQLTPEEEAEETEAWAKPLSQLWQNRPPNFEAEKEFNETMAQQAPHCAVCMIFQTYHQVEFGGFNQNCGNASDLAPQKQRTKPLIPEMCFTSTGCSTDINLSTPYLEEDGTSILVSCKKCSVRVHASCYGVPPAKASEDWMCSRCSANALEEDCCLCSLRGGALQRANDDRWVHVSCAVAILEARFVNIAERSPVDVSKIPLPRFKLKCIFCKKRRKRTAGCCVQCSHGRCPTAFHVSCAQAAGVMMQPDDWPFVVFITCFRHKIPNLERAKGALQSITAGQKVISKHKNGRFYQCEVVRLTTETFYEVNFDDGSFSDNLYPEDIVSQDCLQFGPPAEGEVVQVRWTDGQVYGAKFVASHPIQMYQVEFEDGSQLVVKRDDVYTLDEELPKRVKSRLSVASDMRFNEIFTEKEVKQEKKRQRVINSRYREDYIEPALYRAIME
`O=C(O)c1ccc(Cn2c(SCc3ccc(F)cc3)nc3ccncc32)cc1` was tested, and the Potency was “inactive”.
With `CCc1c(C)[nH]c(=S)c(C#N)c1C` the Potency was 3.98 µM (active).
`CCOc1ccccc1NC(=O)CCS(=O)(=O)c1cccc2nsnc12` was tested, and the Potency was “inactive”.
`CO/N=C(\C(=O)N[C@@H]1C(=O)N2C(C(=O)O)=C(COC(C)=O)CS[C@H]12)c1csc(N)n1` (stereo in doubt) was tested, and the Potency was “inactive and 79.4 µM (active) and 56.2 µM (active)”.
For `CCOc1cc(/C=N/Nc2cc(C)nc3ccc(C)cc23)ccc1O`, the Potency was “inactive”.
In the case of `O=C(COC(=O)C1CCCO1)Nc1nc(-c2ccc(F)cc2)cs1` (stereo unspecified), the Potency is reported as “inactive”.
With `CCOc1cc2[nH]c(=S)n(CCN3CCCCC3C)c(=O)c2cc1OCC` (stereo unspecified) the Potency was “inactive”.
For `COc1ccc(CCNC(=O)CCCn2c(=O)c3ccccc3n(Cc3ccc(C)cc3)c2=O)cc1OC`, the Potency was “inactive”.
In the case of `COc1cccc(NC(=O)N(Cc2cn(C)c3ccccc23)C2CCCCCC2)c1`, the Potency is reported as “inactive”.
For `Cc1cc(S(=O)(=O)NCc2ccccn2)c(Cl)cc1Cl`, the Potency was “inactive”.
In the case of `COc1ccc(CN2CCc3nc(Nc4ccccc4)ncc3C2)c(OC)c1OC`, the Potency is reported as “inactive”.
With `COC(=O)c1ccccc1NC(=O)c1ccc2c(=O)n3c(nc2c1)CCCCC3` the Potency was “inactive”.
For `CCOc1ccc(NC(=O)CCC(=O)N2CC(C)Oc3ccc(C)cc32)cc1` (stereo unspecified), the Potency was “inactive”.
In the case of `Cc1ccc(-c2n[nH]c(=S)n2/N=C/c2cc3c(cc2[N+](=O)[O-])OCO3)cc1`, the Potency is reported as 10 µM (active).
In the case of `CCn1cc2nc(SCc3ccccc3Cl)n(CCc3ccccc3)c(=O)c2n1`, the Potency is reported as “inactive”.
`Cc1cc(/C=C2/SC(=O)N(CC(=O)OC(C)C)C2=O)c(C)n1C` was tested, and the Potency was “inactive”.
For `Fc1ccc(C(Nc2ccc(Cl)c(C(F)(F)F)c2)c2nnc(-c3ccccc3)o2)cc1` (stereo unspecified), the Potency was “inactive”.
For `CCC(CO)Oc1cc(NCc2ccccc2)c2ncn(C3CCCC3)c2c1` (stereo unspecified), the Potency was 56.2 µM (active).
`COc1ccc(-c2ccc(CNCCCN3CCOCC3)o2)cc1Cl` was tested, and the Potency was “inactive”.
With `Cc1cc([N+](=O)[O-])c(NC2CCCCC2)c([N+](=O)[O-])c1` the Potency was 25.1 µM (active).
For `Cc1cc(OCCN2CCCC2)cc(C(C)C)c1`, the Potency was 5.01 µM (active).
`COc1ccc(S(=O)(=O)NCc2ccc(C(=O)N(C)Cc3ccco3)cc2)cc1` was tested, and the Potency was “inactive”.
With `Cn1c(=O)c2c(ncn2CC(=O)Nc2cccc(C(F)(F)F)c2)n(C)c1=O` the Potency was “inactive”.
`COc1ccc(Cl)cc1NC(=O)CN(C)Cc1ccc(OC)c(OC)c1` was tested, and the Potency was 1.26 µM (active).
With `CC(C)(c1ccccc1)c1ccc(OCCN2CCCC2)cc1` the Potency was 20 µM (active).
With `CC(C)Cn1c(C2CC(=O)N(c3ccccc3Cl)C2)nc2ccccc21` (stereo unspecified) the Potency was “inactive”.
With `CCOc1ccccc1CNC(=O)c1ccc(-n2c(C)cc3c2CCC(C)C3)cc1` (stereo unspecified) the Potency was “inactive”.
`Cc1ccc2ncc(C(=O)Nc3ccc(OC(F)(F)F)cc3)c(=O)n2c1` was tested, and the Potency was “inactive”.
For `CC(C)CCN(C(=O)Nc1ccc(Cl)c(Cl)c1)C(C)c1cccs1` (stereo unspecified), the Potency was “inactive”.
For `COCCCNC(=O)c1c(NC(=O)c2cc(=O)c3cc(C)c(C)cc3o2)sc2c1CCCC2`, the Potency was “inactive”.
For `COc1ccc(S(=O)(=O)NCc2cccn2Cc2cccc(C)c2)cc1`, the Potency was “inactive”.
In the case of `O=C(COc1ccccc1Cl)Nc1ccc2nc(SCC(=O)N3CCCC3)sc2c1`, the Potency is reported as “inactive”.
In the case of `CC(=O)Oc1ccc(C(C)=O)c2c1OCCO2`, the Potency is reported as “inactive”.
`CC(C)(C)NC(=O)CSc1nc(-c2ccc(F)cc2)cc(C(F)(F)F)n1` was tested, and the Potency was “inactive”.
`NCC(=O)c1cccc2ccc[n+]([O-])c12` was tested, and the Potency was “inactive”.
`COc1cccc(NC(=O)CN(C)C(=O)/C=C/c2cn(-c3ccccc3)nc2-c2cccs2)c1` was tested, and the Potency was “inactive”.
In the case of `Cc1[nH]c2ccc(C(=O)N3CCN(C)CC3)cc2c1C`, the Potency is reported as 50.1 µM (active).
In the case of `CCOc1ccc(C(=O)/C=C/c2cn(CC(O)CN3CCCCCC3)c3ccccc23)cc1` (stereo unspecified), the Potency is reported as 70.8 µM (active).
`CCOc1cc(C(=O)O)ccc1OCCOc1ccccc1` was tested, and the Potency was “inactive”.
In the case of `COC(=O)c1cc(NC(=O)CCS(=O)(=O)c2cc(Br)cc3c2N(C(=O)C2CC2)CC3)cc(C(=O)OC)c1`, the Potency is reported as “inactive”.
With `CCC(CO)Oc1cc(NC(=O)c2ccc(Cl)cc2)c2ncn(C(C)C)c2c1` (stereo unspecified) the Potency was “inactive”.
`COc1cccc(OC)c1OCCN1CCN(C(=O)c2ccco2)CC1` was tested, and the activity change, negative = inhibition was -15% [at 57.1 µM] (inactive).
With `Cc1ccc(CNC(=O)CCC(=O)N2Cc3ccccc3Oc3ncccc32)cc1` the Potency was “inactive”.
With `Cc1ccccc1CNC(=O)Cn1c(C)c2cnn(-c3ccccc3)c(=O)c2c1C` the Potency was “inactive”.
With `COc1cc(/C=N/Nc2ccc(C)cc2)cc(Br)c1O` the Potency was 50.1 µM (active).
With `CCOc1ccc(CNC(=O)c2ccc3c(c2)nnn3C2CCCC2)cc1` the Potency was “inactive”.
For `Cc1ccc2onc(CC(=O)N3CCN(c4ccc(Cl)cc4)CC3)c2c1`, the Potency was “inactive”.
`COc1ccc(NC(=O)c2ccc3oc(=O)c(S(=O)(=O)c4ccc(F)cc4)cc3c2)c(OC)c1` was tested, and the Potency was “inactive”.
With `O=C(CNC(=O)c1ccc(Cl)cc1Cl)OC(C(=O)Nc1cc(C(F)(F)F)ccc1Cl)c1ccccc1` (stereo unspecified) the Potency was “inactive”.
In the case of `O=[N+]([O-])c1ccc(N2CCN(c3ccc(O)cc3)CC2)c(Cl)c1`, the Potency is reported as 44.7 µM (active).
`Cc1cc(NC(=O)CCN2CCN(Cc3ccccc3)CC2)ccc1Br` was tested, and the Potency was “inactive”.
`COc1ccc(-n2c(=O)c3ccccc3n(Cc3ccccc3Cl)c2=O)cc1` was tested, and the Potency was “inactive”.
For `C/C(=N/NC(=O)c1ccn(C)n1)c1ccncc1`, the Potency was “inactive”.
`COc1ccc(-c2cc(C(=O)Nc3sc4c(c3C(N)=O)CCCC4)no2)cc1` was tested, and the Potency was “inactive”.
With `CCOc1ccc(CC(=O)NC2CCN(Cc3ccccc3)CC2)cc1` the Potency was “inactive”.
With `O=C(NCc1ccccc1)C(=O)NCC(c1ccco1)S(=O)(=O)c1ccc(Cl)cc1` (stereo unspecified) the Potency was “inactive”.
In the case of `NS(=O)(=O)c1ccc2nc(NC(=O)COc3ccccc3)sc2c1`, the Potency is reported as “inactive”.
For `COc1cc(O)c2c(=O)c3c(O)c(O)ccc3oc2c1OC`, the Potency was 89.1 µM (active).
`COC(=O)c1ccccc1NS(=O)(=O)c1ccc2c(c1)CCCN2C(C)=O` was tested, and the Potency was “inactive”.
With `CCCCC(CC)CNC(=O)C1CCN(S(=O)(=O)c2cccc3nsnc23)CC1` (stereo unspecified) the Potency was “inactive”.
In the case of `COc1ccccc1NC(=O)CSC1=Nc2ccccc2C2=NC(CC(=O)NCc3cccs3)C(=O)N12` (stereo unspecified), the Potency is reported as “inactive”.
With `Cc1cccc(CC(=O)Nc2cccc(-c3cn4cccnc4n3)c2)c1` the Potency was “inactive”.
With `O=C1C(Cl)=C(Oc2ccccc2)C(=O)c2ccccc21` the Potency was 1 µM (active).
For `CC(C)C1N=C2c3ccccc3N=C(SCC(=O)c3ccc(O)c(O)c3)N2C1=O` (stereo unspecified), the Potency was 3.16 µM (active).
In the case of `CCc1ccc(NC(=O)CCCc2nnc3n(CCCOC)c(=O)c4sccc4n23)cc1`, the Potency is reported as “inactive”.
For `COc1ccc(-c2cc(=O)oc3cc(OCC(=O)N[C@@H](Cc4c[nH]c5ccccc45)C(=O)O)ccc23)cc1`, the Potency was “inactive”.
`CCOc1ccc(C(=O)c2cn(Cc3ccc(F)cc3)c3ccc(F)cc3c2=O)cc1` was tested, and the Potency was “inactive”.
`CN(C)c1nc(Nc2ccc(Cl)c(Cl)c2)nc(N(C)C)n1` was tested, and the Potency was 14.1 µM (active).
For `COc1ccc(-c2nn(-c3ccccc3)cc2/C=C2/SC(=S)N(CCCC(=O)O)C2=O)c(C)c1`, the Potency was 44.7 µM (active).
`COc1ccc(CNC(=O)c2cc3c(=O)[nH]c4ccccc4c3s2)cc1` was tested, and the Potency was “inactive”.
With `COc1ccc(C2Sc3ccccc3NC3=C2C(=O)c2ccccc23)c(OC)c1OC` (stereo unspecified) the Potency was 14.1 µM (active).
For `Cc1ccccc1NC(=O)Cn1c(=O)n(CCc2ccccc2)c(=O)c2ccccc21`, the Potency was “inactive”.
For `COc1ccccc1OCc1nnc(SCC(N)=O)n1-c1ccccc1`, the Potency was “inactive”.
With `CC(C)(C)c1ccc(C(=O)NCC(c2ccco2)S(=O)(=O)c2ccc(F)cc2)cc1` (stereo unspecified) the Potency was “inactive”.
For `Cn1c(=O)c2c(SCC(=O)NCC3CCCO3)nc(-c3ccccc3F)nc2n(C)c1=O` (stereo unspecified), the Potency was “inactive”.
With `Cc1cccc(C(=O)N2CCN(S(=O)(=O)N3CCCCC3)CC2)c1` the Potency was “inactive”.
For `COc1cccc(CNC(=O)C(NS(=O)(=O)c2ccc3nc(C)sc3c2)C(C)C)c1` (stereo unspecified), the Potency was “inactive”.
For `O=C(NCc1nnc(C(=O)Nc2ccc(C(F)(F)F)cc2Cl)o1)c1ccccc1`, the Potency was “inactive”.
`CCOc1ccc(NC(=O)c2cc(S(=O)(=O)N3CCCC3)c[nH]2)cc1` was tested, and the Potency was “inactive”.
`O=C(CCc1cn(Cc2ccc(F)cc2)c2ccccc12)NC1CCCCC1` was tested, and the Potency was “inactive”.
For `COc1ccc2c(c1)c(=Cc1ccc(N(C)C)cc1)c1cc(-c3ccccc3)[n+](C)n12`, the Potency was 22.4 µM (active).
With `CCOc1cccc(NC(=O)CSc2ncc(-c3ccc(Cl)cc3)[nH]2)c1` the Potency was “inactive”.
In the case of `O=C(CSc1ncc(CO)n1Cc1ccc(Cl)cc1)NCc1ccc(F)cc1`, the Potency is reported as “inactive”.
`Cc1ccc(-c2ccc(/C=C(\C#N)C(N)=S)o2)c([N+](=O)[O-])c1` was tested, and the Potency was 14.1 µM (active).
For `COc1ccc(N2CCN(C(=O)c3c(C)oc4nc(C)nc(N5CCCC5)c34)CC2)cc1`, the Potency was “inactive”.
`O=C(Cn1c(=O)n(-c2ccc(F)cc2)c(=O)c2sccc21)Nc1cccc(C(F)(F)F)c1` was tested, and the Potency was “inactive”.
With `Cc1ccc(NC(=O)c2nc(S(=O)(=O)Cc3cccc(C)c3)ncc2Cl)cc1` the Potency was “inactive”.
With `O=C(Cc1ccccc1)Nc1ccc(NC(=O)c2cccnc2)cc1` the Potency was “inactive”.
With `Cc1ccc2nc(-c3ccc(C)c(NC(=O)Cc4ccccc4)c3)oc2c1` the Potency was “inactive”.
For `C=CCOc1ccc(/C=C2/C(=O)ON=C2C)cc1OCC`, the Potency was “inactive”.
In the case of `Cc1cc2c(s1)c1cnn(Cc3c(F)cccc3Cl)c(=O)c1n2C`, the Potency is reported as “inactive”.
For `Cc1ccc(-c2nn(-c3ccccc3)cc2/C=C2\SC(=S)N(CCCCCC(=O)O)C2=O)o1`, the Potency was 14.1 µM (active).
With `Cc1ccccc1CNC(=O)c1ccc(NC(=O)N2CCCCc3ccccc32)cc1` the Potency was “inactive”.
With `CCCN1CCN(CCCNC(=O)c2ccc3nc(Cc4ccccc4)oc3c2)CC1` the Potency was “inactive”.
For `Cc1ccc(C)c(N2CCN(C(=O)Cn3ncc4c(=O)oc5ccc(C)cc5c43)CC2)c1`, the Potency was “inactive”.
For `Cc1cccc(NC(=O)Cn2nc(-c3ccc(Cl)cc3)c3ccccc3c2=O)c1`, the Potency was “inactive”.
